CSC inhib = blocks cancer stem cells; inhibition, % at 7.5 µM; cancer stem cell-like cells viability, luminescence; AID 2717; 1.1% of 300,000 active; in the data active = inhibition above about 75%; inconclusive = no clear call, values can overlap the other calls; tested in HMLE shEcad cells
Jurkat NFkB inh = inhibitors of the PMA/ionomycin-induced NF-kB reporter in Jurkat cells; inhibition, % at 4 µM; 0.53% of 330,000 active; PMA/ionomycin-induced NF-kB luciferase reporter, luminescence; in the data active = inhibition above about 50%
Mdm2-MdmX inh = disrupts the human Mdm2-MdmX interaction; SaOS-2 split-luciferase Mdm2/MdmX complementation, luminescence; inhibition, % at 8 µM; 3% of 330,000 active;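 active = inhibition of at least 50% at 8 µM in the primary screen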
Target sequence (O15151 whole entry, looked up): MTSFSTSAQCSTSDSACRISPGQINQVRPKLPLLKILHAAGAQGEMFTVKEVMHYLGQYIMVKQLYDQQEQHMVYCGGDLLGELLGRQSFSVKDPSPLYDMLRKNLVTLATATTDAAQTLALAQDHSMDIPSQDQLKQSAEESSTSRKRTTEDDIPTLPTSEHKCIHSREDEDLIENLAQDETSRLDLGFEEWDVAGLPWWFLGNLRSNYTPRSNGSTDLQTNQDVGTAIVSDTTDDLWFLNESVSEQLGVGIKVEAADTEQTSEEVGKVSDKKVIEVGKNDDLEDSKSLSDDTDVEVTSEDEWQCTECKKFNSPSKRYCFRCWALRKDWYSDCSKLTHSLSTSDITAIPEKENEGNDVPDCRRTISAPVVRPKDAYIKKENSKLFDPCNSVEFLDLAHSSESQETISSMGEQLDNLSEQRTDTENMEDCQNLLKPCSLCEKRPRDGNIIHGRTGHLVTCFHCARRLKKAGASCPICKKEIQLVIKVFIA
Target sequence (Q00987 whole entry, looked up): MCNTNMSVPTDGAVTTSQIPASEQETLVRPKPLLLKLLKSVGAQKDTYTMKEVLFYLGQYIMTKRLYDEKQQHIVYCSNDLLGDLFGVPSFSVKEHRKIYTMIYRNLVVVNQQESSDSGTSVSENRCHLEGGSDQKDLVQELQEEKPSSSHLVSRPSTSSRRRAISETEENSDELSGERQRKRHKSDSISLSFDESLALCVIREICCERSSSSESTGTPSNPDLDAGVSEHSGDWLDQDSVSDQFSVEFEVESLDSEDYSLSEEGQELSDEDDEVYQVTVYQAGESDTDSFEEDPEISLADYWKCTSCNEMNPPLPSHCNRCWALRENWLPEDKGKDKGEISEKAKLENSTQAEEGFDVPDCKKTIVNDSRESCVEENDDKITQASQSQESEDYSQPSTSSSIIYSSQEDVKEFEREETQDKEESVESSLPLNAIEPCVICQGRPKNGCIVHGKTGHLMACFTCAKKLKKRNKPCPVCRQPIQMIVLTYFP
697 NFkB inh = lowers PMA/ionomycin-induced NF-kB signal in 697 B cells. 0.33% of 330,000 active. inhibition, % at 4 µM. AID 435022. 697 B-cell NF-kB luciferase reporter, 16 h; in the data active = inhibition above about 35%
Beta cell apopt = beta cell apoptosis inhibition; INS-1E cytokine-induced death, ATP luminescence, 48 h; percent of positive-control rescue, neutral wells zero; 0.8% of 300,000 active; AID 435005; protection from apoptosis, % (concentration not given with the values);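 active = Every replicate reaches about 75%, or at least half do and their mean reaches it too, limit read from the data; inconclusive = At least half of replicates reach the limit but their mean does not; inactive = Under half of replicates reach the limit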;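 note: higher means more ATP so stronger rescue from cytokine killing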
Gli-Sufu block = blocks Gli-Sufu signaling in a luciferase reporter; Sufu-KO-LIGHT fibroblasts, Gli luciferase reporter luminescence; inhibition, % at 5 µM; 0.74% of 340,000 active; AID 588413;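 active = inhibition above about 55%, limit read from the data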
Mdm2 MdmX conf = confirmation of human Mdm2/MdmX interaction inhibitors; shares compounds with Mdm2-MdmX inh; Mdm2-MdmX binding, luminescent assay; inhibition, % at 8 µM; 55% of 10,000 active; in the data active = inhibition above about 40%
Full FLuc ctr = counter-screen for Mdm2/MdmX inhibitors: full-length luciferase | shares compounds with Mdm2-MdmX inh | SaOS-2 full-length luciferase counterscreen, luminescence | inhibition, % at 8 µM | 77% of 6,200 active | AID 504607;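 active = mean inhibition at 8 µM reaching about 37%, which flags the compound as non-specific, limit read from the data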;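 note: p53-null SaOS-2 cells with luciferase driven by a doxycycline-inducible promoter; compound on cells about two nights before reading with doxycycline added after day one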
Each line names hits and unclear results; the compound was inactive in the other large screens (follow-up assays come after a bar, where shown). This is a sample that favours compounds with a hit; in the whole collection about 4.5% have one here.

CC12CCC(=O)N1C(C(=O)NCc1ccc(Cl)cc1Cl)CS2 (stereo not drawn)	none
CC(=O)N1CCN(C2=NC(=O)/C(=C/c3ccc(OS(=O)(=O)c4ccccc4)cc3)S2)CC1	none
Cc1cc(C)cc(NC(=O)CN(C)CC(=O)N(CC(C)C)c2c(N)n(CC(C)C)c(=O)[nH]c2=O)c1	none
CCOC(=O)/C=c1\s/c(=C\c2sccc2C)c(=O)n1CC(=O)NCc1ccc(C)cc1	Mdm2-MdmX inh 66 (no result: Gli-Sufu block) | Mdm2 MdmX conf inactive
CCOC(=O)C1CCCN(CCC(=O)Nc2ccc(Br)c(C)c2)C1 (stereo not drawn)	none
Cc1nc(N)nc(-c2ccccc2O)n1	none
O=C(Cc1ccc(S(=O)(=O)N2CCOCC2)s1)Nc1cc(C(F)(F)F)cc(C(F)(F)F)c1	Mdm2-MdmX inh 56 | Mdm2 MdmX conf inactive
O=C(NCCC1=CCCCC1)c1coc(=O)c(Br)c1	CSC inhib inconclusive, Mdm2-MdmX inh 83.9 | Mdm2 MdmX conf inactive | Full FLuc ctr inactive
COc1ccc(C(=O)Oc2c(CN3CCOCC3)cc(Cl)c3cccnc23)cc1	Mdm2-MdmX inh 55 | Mdm2 MdmX conf inactive | Full FLuc ctr 43
CC1=CC(C)(C)N=C(NC#N)N1	none
N#CC1CCN(C(=O)c2ccc3c(Cl)c4c(nc3c2)CCCC4)CC1	Mdm2-MdmX inh 52 | Mdm2 MdmX conf inactive
CCOc1ccc(NC(=O)c2ccc3c(c2)C(=O)N(Cc2ccncc2)C3=O)cc1	none (no result: CSC inhib, Beta cell apopt)
CCC(C)NS(=O)(=O)c1ccc(NC(=O)C(Sc2ccccc2)c2ccccc2)cc1 (stereo not drawn)	Mdm2-MdmX inh 56 | Mdm2 MdmX conf 44 | Full FLuc ctr 70
Cc1ccc2nc(NC(=O)c3cc(-c4ccco4)nc4ccccc34)sc2c1	Mdm2-MdmX inh 61 | Mdm2 MdmX conf inactive
CC(=O)Nc1ccc(C(=O)Nc2cccc(S(=O)(=O)N(C)c3ccccc3)c2)cc1	none (no result: CSC inhib)
Cc1ccc(Cn2ccc(NC(=O)c3nn(C)cc3[N+](=O)[O-])n2)cc1	Mdm2-MdmX inh 59 (no result: CSC inhib) | Mdm2 MdmX conf 63 | Full FLuc ctr 68
CCN1CCN(CCCNC(=O)c2ccc3c(Cl)c4c(nc3c2)CCCC4)CC1	Mdm2-MdmX inh 73 (no result: Gli-Sufu block) | Mdm2 MdmX conf 46 | Full FLuc ctr 43
Cc1cccc2cc(C#N)c(N3CCN(C)CC3)nc12	Mdm2-MdmX inh 54 | Mdm2 MdmX conf inactive
CC(=O)c1ccc(Sc2nnnn2-c2ccccc2)c([N+](=O)[O-])c1	Mdm2-MdmX inh 84.9 | Mdm2 MdmX conf 58.2 | Full FLuc ctr inactive
O=C(Nc1nc2c(s1)CCCC2)c1cc(-c2ccc3c(c2)OCO3)nc2ccccc12	none (no result: Gli-Sufu block)
N#C/C(=C\c1ccc(O)c(O)c1)C(=O)Nc1cccc2ncccc12	none
O=C(c1ccc(Cl)c(Cl)c1)N1CCC(=O)N(C(COCc2ccc(Cl)cc2)Cc2ccccc2)CC1 (stereo not drawn)	Mdm2-MdmX inh 52 | Mdm2 MdmX conf inactive
CC(C)=CCc1cc([C@@H]2COc3c(ccc4c3C=CC(C)(C)O4)C2)c(O)cc1O	Mdm2-MdmX inh 64 | Mdm2 MdmX conf inactive
Cc1cccc(OCCCC(=O)Nc2nc3ccccc3[nH]2)c1	CSC inhib 84, Mdm2-MdmX inh 76 | Mdm2 MdmX conf 74 | Full FLuc ctr 65
COc1ccc(OCC(=O)Nc2nc3c(s2)CCCC3)cc1	none (no result: CSC inhib, Beta cell apopt)
Cc1ccc(NC(=O)CSc2ccc3c(c2)OCCO3)nc1	none (no result: Beta cell apopt)
N/C(CCS(=O)(=O)c1ccc(Cl)cc1)=N\OC(=O)c1ccccc1Cl	Mdm2-MdmX inh 92 (no result: Beta cell apopt) | Mdm2 MdmX conf 87 | Full FLuc ctr 50
CCCCNC(=O)c1nn2c(C(F)(F)F)cc(-c3ccc(OC)cc3)nc2c1Br	none
COc1cccc(NC(=O)C(=O)NCCCn2ccnc2)c1	none
Oc1ccc2ccccc2c1N=Nc1ccc(F)cc1	none
O=S(=O)(/C=C/c1ccccc1)Oc1ccccc1	Mdm2-MdmX inh 76 | Mdm2 MdmX conf 50 | Full FLuc ctr 78
O=C(N/N=C/c1cn(-c2ccccc2)nc1-c1ccccc1)c1ccco1	none
Cc1onc(-c2ccccc2)c1C(=O)Nc1ccccc1N1CCOCC1	none
Cc1ccc(-n2nc3c(c2NC(=O)c2ccc4c(c2)OCO4)CS(=O)(=O)C3)cc1C	none
CC(=O)N1CCN(S(=O)(=O)c2cccc(C(=O)N(Cc3ccccc3)c3cccc(C)c3)c2)CC1	none
COc1cccc(C(=O)/C=C/c2ccc(OCC#N)c(OC)c2)c1	Mdm2-MdmX inh 96 | Mdm2 MdmX conf 43 | Full FLuc ctr 42
CCc1ccc(Nc2n[n+](-c3ccccc3)c(/C=C/c3ccccc3)s2)cc1	Mdm2-MdmX inh 52 (no result: Gli-Sufu block) | Mdm2 MdmX conf inactive
Cc1ccccc1N=Cc1cccc(O)c1O	none
CCCN(C(=O)CSc1ncnc2sccc12)c1c(N)n(Cc2ccccc2)c(=O)[nH]c1=O	none (no result: CSC inhib)
O=C(CSc1nc(-c2cccs2)nc2ccccc12)NC1CCS(=O)(=O)C1 (stereo not drawn)	Mdm2-MdmX inh 61 (no result: Gli-Sufu block) | Mdm2 MdmX conf inactive
COc1ccc(-c2nnc(NC(=O)c3ccc(S(=O)(=O)N4CCCc5ccccc54)cc3)o2)cc1	Mdm2-MdmX inh 62 (no result: CSC inhib) | Mdm2 MdmX conf 59 | Full FLuc ctr 46
CCC(=O)N/C(N)=N/c1nc(C)c2cc(C)c(C)cc2n1	Mdm2-MdmX inh 74 | Mdm2 MdmX conf 57 | Full FLuc ctr 69
COc1ccccc1NCC(=O)N/N=C/c1c(O)ccc2ccccc12	Mdm2-MdmX inh 87, Beta cell apopt 77 | Mdm2 MdmX conf 77 | Full FLuc ctr inactive
COc1ccc(S(=O)(=O)N2CCN(C(=O)CSC(=S)N3CCCC3)CC2)cc1	none
CCCn1nc([N+](=O)[O-])c(C(C#N)c2nc3ccccc3s2)c(Cl)c1=O (stereo not drawn)	CSC inhib 98, Mdm2-MdmX inh 80 | Mdm2 MdmX conf 74 | Full FLuc ctr 57
CC(C)CN(C(=O)COC(=O)CSc1ccc(Br)cc1)C1CCS(=O)(=O)C1 (stereo not drawn)	none (no result: CSC inhib, Beta cell apopt)
O=C(Oc1c(CN2CCOCC2)cc(Cl)c2cccnc12)c1cccs1	Mdm2-MdmX inh 65, Beta cell apopt 122 | Mdm2 MdmX conf 43 | Full FLuc ctr 43
CCN(CC)c1ccc(/C=N\NC(=O)c2cccc3cc[nH]c23)cc1	Mdm2-MdmX inh 50 | Mdm2 MdmX conf inactive
O=C(NCCN1CCOCC1)c1ccc(NS(=O)(=O)c2cccc([N+](=O)[O-])c2)cc1	none
CCOC(=O)c1sc(NC(=O)c2ccc(S(=O)(=O)N(C)C)cc2)cc1C	none
